Here are results for 27 compounds from PubChem BioAssay (NCATS).

“And” between values parts separate entries of the source, which are not always exact repeats. Identical values can stand only once. Inconclusive results are not listed. A number with no mark means an inactive call. The source made the active and inactive calls. Calls follow the shape of the dose curve; as a rule, active = well fitted curve in the direction sought with a large enough effect; inconclusive = small, poorly fitted or top-dose-only effect, or another doubt; inactive = no such curve, though single readings can be large; an effect the other way counts as inactive or inconclusive. Numbered stars: 1 amine (or outer) side, 2 acyl side, 3 side chain; on linkers, the order of the positions; unused ones are H or OH. Bridge positions count the residues as written; N and C are the ends. Square brackets hold non-standard residues; d marks the D form. Peptide text beside a SMILES is read from it. * marks the point of attachment. pTerphenylCO(4''-OnC5H11) = CCCCCOc1ccc(-c2ccc(-c3ccc(C(=O)*)cc3)cc2)cc1; Orn(4R-OH,5R-OH) = O=C([C@H](C[C@@H](O)[C@@H](O)N[*:3])N[*:1])[*:2]; hTyr(3S-OH,4S-OH) = N[C@H](C(=O)O)[C@H](O)[C@@H](O)c1ccc(O)cc1; Pro(3S-OH,4S-Me) = C[C@H]1CN[C@H](C(=O)O)[C@H]1O; Hyp = O=C(O)[C@@H]1C[C@@H](O)CN1

In assay [1] the target is Cellular tumor antigen p53 (Homo sapiens) (UniProt P04637). Kind of assay: Primary qHTS for small molecule compounds that upregulate eGFP-tagged delta133p53alpha (in N-terminal) cells. (AID 2060322). Also: nearly all actives have a fitted effect of over 75% in size. Also: potency is read from the fitted curve at half-maximal effect.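 As to activation: cells pre-induced with doxycycline then dosed without doxycycline; series mostly up to about 56 µM; 0% = DMSO vehicle and 100% = reference activator.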 Particulars: NCI-H358 eGFP-delta133p53alpha fluorescence, 24 h; activation: hits give high values. The gist of the method: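 NCI-H358 cells pre-induced 24 h with 10 ng/ml doxycycline for eGFP-delta133p53alpha, plated dox-free and exposed 24 h at 37C to titrated compounds. Fixed, Hoechst-stained; gated GFP peak intensity by laser scanning cytometry, normalized to DMSO (0%) and 57.5 uM 5-azacytidine (100%).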
Sequence of Cellular tumor antigen p53 (Homo sapiens) (P04637 whole entry, looked up): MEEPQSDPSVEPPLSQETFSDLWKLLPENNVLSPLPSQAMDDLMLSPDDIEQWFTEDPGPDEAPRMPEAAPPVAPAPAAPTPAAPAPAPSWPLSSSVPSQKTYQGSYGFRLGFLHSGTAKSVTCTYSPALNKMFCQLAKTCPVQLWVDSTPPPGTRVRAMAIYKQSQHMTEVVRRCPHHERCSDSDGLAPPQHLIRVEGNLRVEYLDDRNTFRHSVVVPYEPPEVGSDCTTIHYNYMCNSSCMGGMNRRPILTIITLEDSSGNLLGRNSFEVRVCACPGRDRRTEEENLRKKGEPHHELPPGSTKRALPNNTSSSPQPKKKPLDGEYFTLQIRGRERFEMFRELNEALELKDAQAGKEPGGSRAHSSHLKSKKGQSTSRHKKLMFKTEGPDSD
On the technique in general: Quantitative high-throughput screening tests each substance at several concentrations.

Assay [2] has as its target Aldehyde dehydrogenase, mitochondrial (Homo sapiens) (UniProt P05091). The assay is described as follows: qHTS for Inhibitors of the Aldehyde Dehydrogenase Family (ALDH2) Primary screen (AID 2061308).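 Also: plate controls were vehicle for no effect and reference inhibitor for full effect; nearly all actives have a fitted effect of over 55% in size.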
Assay [3] concerns the target Retinaldehyde dehydrogenase 3 (Homo sapiens) (UniProt P47895). Kind of assay: qHTS for Inhibitors of the Aldehyde Dehydrogenase Family (ALDH1A3) Validation screen (AID 2061312). Also: % is scaled to controls: 0 for no effect and ±100 for the full control effect; nearly all actives have a fitted effect of over 45% in size.
The target is the same in assay [4]. The assay is described as follows: qHTS for Inhibitors of the Aldehyde Dehydrogenase Family (ALDH1A3) Primary screen (AID 2061315).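 Also: plate controls were DMSO vehicle for no effect and reference inhibitor for full effect.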

With `CN1CCOC(c2ccccc2)c2ccccc2C1` (stereo not drawn), in assay [1], the activation was 0.837% and 6.21%. Further, the Potency entry in assay [2], in assay [3] and in assay [4] was “inactive” throughout.

`COc1ccc(CCc2nc3cc(-c4c(C)noc4C)ccc3n2C[C@H](C)N2CCOCC2)cc1Cl`: in assay [1], the activation is 20.1%. In addition, the Potency entry in assay [2], in assay [3] and in assay [4] was “inactive” throughout.

`CCOC(=O)c1sc(NC(=O)[C@H](C(C)C)n2c(=O)[nH]c3ccccc3c2=O)nc1C`: in assay [1], the activation is 14.3%. In addition, the Potency entry in assay [2], in assay [3] and in assay [4] was “inactive” in each case.

Regarding `CC1(C)[C@H]2C[C@H](C/C=C\CCCC(=O)O)[C@@H](NC(=O)c3csc4ccc(O)cc34)[C@@H]1C2`, the activation in assay [1] is -4.77%. For the same compound, the Potency entry in assay [2], in assay [3] and in assay [4] was “inactive” each time.

Turning to `C[C@@H](NC(=O)[C@H](O)c1cc(F)cc(F)c1)C(=O)N[C@@H]1C(=O)N(C)c2ccccc2-c2ccccc21`, in assay [1], the activation was -6.21%. Also, the Potency entry in assay [2], in assay [3] and in assay [4] was “inactive” throughout.

For `CN(C)CCc1c[nH]c2ccc(C[C@H]3COC(=O)N3)cc12`, the activation in assay [1] was -0.837% and -21.4% and -11.5%. Also, the Potency result in assay [2], in assay [3] and in assay [4] was “inactive” throughout.

With `CCCCCOc1ccc(-c2ccc(-c3ccc(C(=O)N[C@H]4C[C@@H](O)[C@@H](O)NC(=O)[C@@H]5[C@@H](O)[C@@H](C)CN5C(=O)[C@H]([C@@H](C)O)NC(=O)[C@H]([C@H](O)[C@@H](O)c5ccc(O)cc5)NC(=O)[C@@H]5C[C@@H](O)CN5C(=O)[C@H]([C@@H](C)O)NC4=O)cc3)cc2)cc1` ({pTerphenylCO(4''-OnC5H11)}-[Orn(4R-OH,5R-OH)]T[Hyp][hTyr(3S-OH,4S-OH)]T[Pro(3S-OH,4S-Me)]; lactam 1-C), in assay [1], the activation was 22.9%. The Potency result in assay [2], in assay [3] and in assay [4] was “inactive” each time.

Consider `C=CCCN1CCC2(CC1)CN(C(=O)c1c(F)cccc1F)c1ccc(Cl)cc12`, for which, in assay [1], the activation was 8.11%. The Potency result in assay [2], in assay [3] and in assay [4] was “inactive” in each case.

`Cc1ccc(-n2nc(C(C)(C)C)cc2NC(=O)Nc2cc(COc3cccnc3)[nH]n2)cc1`: the activation in assay [1] is 6.21%. Also, the Potency entry in assay [2], in assay [3] and in assay [4] was “inactive” each time.

With `CC(C)(F)CC(NC(c1ccc(-c2ccc(S(C)(=O)=O)cc2)cc1)C(F)(F)F)C(=O)NC1(C#N)CC1` (stereo not drawn), in assay [1], the activation is -1.43%. Also, the Potency result in assay [2], in assay [3] and in assay [4] was “inactive” throughout.

As for `COc1ccc2c(c1O[C@H]1CCNC1)CCC2`, the activation in assay [1] was -0.955%. Besides, the Potency entry in assay [2], in assay [3] and in assay [4] was “inactive” throughout.

With `CCOc1ccc(C(Nc2ccccn2)c2ccc3ccc(C)nc3c2O)cc1C` (stereo not drawn), the activation in assay [1] is 19.6%. For the same compound, the Potency result in assay [2], in assay [3] and in assay [4] was “inactive” each time.

For `COc1ccccc1Oc1c(NS(=O)(=O)c2ccc(C)cn2)nc(-c2ccncc2)nc1OC`, the activation in assay [1] is 20%. For the same compound, the Potency entry in assay [2], in assay [3] and in assay [4] was “inactive” in each case.

For the compound `CCCNCCOc1ccc(NC(=O)c2c[nH]c3c2C(=O)CCC3)cc1F`, the activation in assay [1] is -0.955%. In addition, the Potency entry in assay [2], in assay [3] and in assay [4] was “inactive” throughout.

`COc1cc(Nc2nc3c(s2)CCCC3c2ccc(F)cc2)ccc1-n1cnc(C)c1` (stereo not drawn): the activation in assay [1] is -13.4%. Besides, the Potency result in assay [2], in assay [3] and in assay [4] was “inactive” throughout.

With `CNC(=O)[C@@H](c1ccccc1)N1CCc2cc(OC)c(OC)cc2[C@@H]1CCc1ccc(C(F)(F)F)cc1`, in assay [1], the activation is -3.34%. Besides, the Potency entry in assay [2], in assay [3] and in assay [4] was “inactive” each time.

As for `CCOC(=O)CCN(C(=O)c1ccc2c(c1)nc(CNc1ccc(C(=N)N)cc1)n2C)c1ccccn1`, the activation in assay [1] is -4.77%. Besides, the Potency entry in assay [2], in assay [3] and in assay [4] was “inactive” each time.

Consider `COCCN1CCC(C(=O)NO)(S(=O)(=O)c2ccc(Oc3ccc(OC(F)(F)F)cc3)cc2)CC1`, for which the activation in assay [1] is -13.4%. Also, the Potency entry in assay [2], in assay [3] and in assay [4] was “inactive” each time.

As to `O=C(O)c1cc(N(Cc2ccc(C3CCCCC3)cc2)C(=O)c2ccc(Oc3ccccc3)cc2)ccc1O`, the activation in assay [1] is -2.86%. Also, the Potency result in assay [2], in assay [3] and in assay [4] was “inactive” each time.

For `CC(Cc1cc2c(c(C(N)=O)c1)N(CCCO)CC2)NCCOc1ccccc1OCC(F)(F)F` (stereo not drawn), the activation in assay [1] was 5.25%. Further, the Potency entry in assay [2], in assay [3] and in assay [4] was “inactive” in each case.

As to `Cn1nc(C(C)(C)C)cc1C(=O)NC(Cc1cccc(Cl)c1)C(=O)NCC#N` (stereo not drawn), the activation in assay [1] was -4.3%. The Potency result in assay [2], in assay [3] and in assay [4] was “inactive” in each case.

For `COc1ccc(NC(=O)c2ccc(-c3ccc(-c4nnc(C)o4)cc3C)cc2)cc1N1CCN(C)CC1`, in assay [1], the activation was -6.21%. The Potency entry in assay [2], in assay [3] and in assay [4] was “inactive” each time.

As for `CC(C)(C)C(=O)C(Oc1ccc(Cl)cc1)n1ccnc1` (stereo not drawn), the activation in assay [1] was -37.9% and -2.39%. The Potency result in assay [2], in assay [3] and in assay [4] was “inactive” throughout.

For the compound `CC(C)C(=O)c1cn(CC(=O)COc2ccc(Oc3ccccc3)cc2)c2ccc(C(=O)O)cc12`, in assay [1], the activation is 6.68%. The Potency result in assay [2], in assay [3] and in assay [4] was “inactive” each time.

Turning to `CCOc1ccc(-n2c([C@@H](C)N(Cc3cccnc3)C(=O)Cc3ccc(OC(F)(F)F)cc3)nc3ncccc3c2=O)cc1`, the Potency in assay [1] was 19 µM (active). Further, the Potency entry in assay [2], in assay [3] and in assay [4] was “inactive” each time.

For `CCN(CC)C(=O)Nc1ccc(OCC(O)CNC(C)(C)C)c(C(C)=O)c1` (stereo not drawn), in assay [1], the activation is -6.69% and 4.3%. Moreover, the Potency entry in assay [2], in assay [3] and in assay [4] was “inactive” throughout.

Turning to `Cc1noc(C)c1-c1cc(O)cc(C(O)c2ccccc2)c1` (stereo not drawn), the activation in assay [1] was 10.1%. For the same compound, the Potency entry in assay [2], in assay [3] and in assay [4] was “inactive” throughout.
